Data on 20 compounds can be found in PubChem BioAssay (NCATS).

For assay [1], the target named is Rap guanine nucleotide exchange factor 3 (Homo sapiens) (UniProt O95398). Briefly: Confirmatory qHTS for antagonist of cAMP-regulated guanine nucleotide exchange factor 3 (EPAC1) (AID 1645880).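 For activity, negative = inhibition: plate controls were DMSO only for no effect and full effect of the ATA control for full effect.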 Note: nearly all actives have a fitted effect of over 55% in size. Note: potency is the fitted concentration of half-maximal effect. As to conditions: EPAC1 Rap1B-BODIPY-GDP exchange, fluorescence; activity, negative = inhibition: at 115 µM (top of the series). The gist of the method: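 Nucleotide exchange uses 100 nM EPAC1, 250 nM RAP1B-BODIPY-GDP and 50 uM GDP, with compounds in a concentration-titration series. After 5 min at room temperature, fluorescence (480 nm ex/540 nm em) is read every 5 min for 30 min. Data are normalized to control ATA and DMSO.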

The target is the same in assay [2]. The assay can be described thus: Confirmatory qHTS for agonist of cAMP-regulated guanine nucleotide exchange factor 3 (EPAC1) (AID 1645881).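 Note: EPAC1 catalysed release of BODIPY-GDP from Rap1B seen as fluorescence loss; 100% = effect of cAMP agonist control; nearly all actives have a fitted effect of over 75% in size.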 On the technique in general: Quantitative high-throughput screening tests each substance at several concentrations.
For assay [3], the target named is Rap guanine nucleotide exchange factor 4 (Homo sapiens) (UniProt Q8WZA2). Briefly: Confirmatory qHTS for agonist of cAMP-regulated guanine nucleotide exchange factor 4 (EPAC2) (AID 1645884).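 Note: nucleotide exchange releases bodipy-GDP from Rap1 and this lowers its fluorescence; % is set by controls: 0 for no effect and ±100 for the full control effect; nearly all actives have a fitted effect of over 65% in size.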
For assay [4] the target is unchanged. The assay can be described thus: Confirmatory qHTS for antagonist of cAMP-regulated guanine nucleotide exchange factor 4 (EPAC2) (AID 1645885). For activity change, negative = inhibition: % is set by controls: 0 for no effect and ±100 for the full control effect. Note: nearly all actives have a fitted effect of over 25% in size. Note: potency is the fitted concentration of half-maximal effect.
Assay [5] concerns the target Rap guanine nucleotide exchange factor 3 (Homo sapiens) (UniProt O95398). Briefly: Counterscreen qHTS for antagonist of cAMP-regulated guanine nucleotide exchange factor 3 (EPAC1) (AID 1645888).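 Note: fluorescence loss as bound BODIPY-GDP is released from Rap1B; % of control where 0% means no effect.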 The gist of the method: (§1)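 Rap1B-BODIPY-GDP 250 nM + GDP 50 uM; cpds 7-pt, final 9.74 nM–152 uM (activator mode) or from 7.32 nM upwards (inhibitor mode); RT; FI 480/540 nm at 5 and 30 min, then ± cAMP, reread.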
For orientation: A counterscreen serves to expose hits that act by an unwanted route or on another target.

For assay [6] the target is unchanged. Briefly: Counterscreen qHTS for agonist of cAMP-regulated guanine nucleotide exchange factor 3 (EPAC1) (AID 1645889). For activation: % of control where 0% means no effect. Note: nearly all actives have a fitted effect of over 40% in size. Note: potency is the fitted concentration of half-maximal effect. The method in brief:
as §1

Structures are written as SMILES. Results filed as inconclusive are left out. Values without a mark were called inactive. Activity calls are given as the source filed them. Calls come from the whole dose curve; as a rule, active = well fitted curve in the direction sought with a large enough effect; inconclusive = small, poorly fitted or top-dose-only effect, or another doubt; inactive = no such curve, though single readings can be large; an effect the other way counts as inactive or inconclusive.

Chain of Rap guanine nucleotide exchange factor 3 (Homo sapiens) (O95398 whole entry, looked up): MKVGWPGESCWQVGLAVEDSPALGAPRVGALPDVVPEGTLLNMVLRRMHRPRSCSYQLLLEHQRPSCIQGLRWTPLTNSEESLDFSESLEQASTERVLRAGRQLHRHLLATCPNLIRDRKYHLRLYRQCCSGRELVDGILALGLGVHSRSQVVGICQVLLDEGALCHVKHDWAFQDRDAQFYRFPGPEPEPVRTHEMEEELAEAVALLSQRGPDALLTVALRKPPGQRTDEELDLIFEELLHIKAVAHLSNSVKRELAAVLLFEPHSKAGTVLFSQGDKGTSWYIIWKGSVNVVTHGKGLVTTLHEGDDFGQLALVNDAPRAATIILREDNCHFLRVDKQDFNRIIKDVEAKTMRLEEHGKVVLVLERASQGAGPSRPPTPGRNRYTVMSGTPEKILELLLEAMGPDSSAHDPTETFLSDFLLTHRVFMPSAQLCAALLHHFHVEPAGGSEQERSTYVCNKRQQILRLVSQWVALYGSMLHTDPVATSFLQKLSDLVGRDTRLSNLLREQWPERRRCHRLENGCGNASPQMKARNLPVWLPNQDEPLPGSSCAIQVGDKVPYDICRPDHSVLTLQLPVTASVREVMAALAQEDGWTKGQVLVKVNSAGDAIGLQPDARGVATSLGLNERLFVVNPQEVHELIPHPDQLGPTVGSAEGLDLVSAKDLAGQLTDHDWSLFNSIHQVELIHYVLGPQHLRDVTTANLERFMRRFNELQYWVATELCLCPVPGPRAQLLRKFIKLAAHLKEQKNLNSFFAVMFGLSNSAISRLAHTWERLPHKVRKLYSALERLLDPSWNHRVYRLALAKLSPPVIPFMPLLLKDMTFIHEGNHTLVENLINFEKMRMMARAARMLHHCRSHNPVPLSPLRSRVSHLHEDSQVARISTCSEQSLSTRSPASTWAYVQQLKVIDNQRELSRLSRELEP
Chain of Rap guanine nucleotide exchange factor 4 (Homo sapiens) (Q8WZA2 whole entry, looked up): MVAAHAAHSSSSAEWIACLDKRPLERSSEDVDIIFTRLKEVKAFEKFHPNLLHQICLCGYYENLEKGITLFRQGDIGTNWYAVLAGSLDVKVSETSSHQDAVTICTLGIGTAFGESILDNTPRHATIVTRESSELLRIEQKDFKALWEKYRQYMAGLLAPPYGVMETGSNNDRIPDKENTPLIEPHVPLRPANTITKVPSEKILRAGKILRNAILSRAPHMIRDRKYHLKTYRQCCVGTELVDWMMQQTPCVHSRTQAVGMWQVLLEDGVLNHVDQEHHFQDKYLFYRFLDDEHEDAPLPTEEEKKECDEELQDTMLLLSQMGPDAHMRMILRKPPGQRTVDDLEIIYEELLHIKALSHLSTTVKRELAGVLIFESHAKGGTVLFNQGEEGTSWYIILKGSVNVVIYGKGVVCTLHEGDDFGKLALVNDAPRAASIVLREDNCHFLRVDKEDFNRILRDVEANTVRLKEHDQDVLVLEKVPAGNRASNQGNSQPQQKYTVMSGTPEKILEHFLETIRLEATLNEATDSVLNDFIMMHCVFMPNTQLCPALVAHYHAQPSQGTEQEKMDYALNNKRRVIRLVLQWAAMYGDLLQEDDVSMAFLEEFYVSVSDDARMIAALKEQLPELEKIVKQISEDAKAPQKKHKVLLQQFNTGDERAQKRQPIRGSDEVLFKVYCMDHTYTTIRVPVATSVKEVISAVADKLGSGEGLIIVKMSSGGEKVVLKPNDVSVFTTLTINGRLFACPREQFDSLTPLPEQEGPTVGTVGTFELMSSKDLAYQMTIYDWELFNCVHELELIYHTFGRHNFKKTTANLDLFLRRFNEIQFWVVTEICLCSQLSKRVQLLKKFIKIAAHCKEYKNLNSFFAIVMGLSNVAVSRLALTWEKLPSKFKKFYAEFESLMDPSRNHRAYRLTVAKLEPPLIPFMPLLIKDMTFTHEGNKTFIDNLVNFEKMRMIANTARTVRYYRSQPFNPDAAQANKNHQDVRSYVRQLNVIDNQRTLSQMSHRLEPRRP

For `Cc1cccc(C(=O)Nc2cc(S(=O)(=O)N3CCOCC3)ccc2N2CCCC2)c1`, the Potency result in assay [1], in assay [2], in assay [3], in assay [4] and in assay [5] was “inactive” in each case.

Take `Cc1ccccc1NC1c2ccccc2C(=O)N1Cc1ccco1` (stereo unspecified): the Potency result in assay [1], in assay [2] and in assay [4] was “inactive” each time. The activation was 2.58% [at 17.1 µM, percent relative to cAMP agonist control] in assay [3] and 17.8% [at 30.8 µM] in assay [6]. In addition, the activity change, negative = inhibition in assay [5] is -11.4% [at 30.8 µM].

Take `O=C(COc1ccccc1/C=C\c1[nH]c(=O)[nH]c(=O)c1[N+](=O)[O-])Nc1ccccc1`: the Potency in assay [1] was 10 µM (active). The Potency entry in assay [2] and in assay [4] was “inactive” each time. The activation is 2.16% [at 17.1 µM, percent relative to cAMP agonist control] in assay [3] and 7.06% [at 30.8 µM] in assay [6]. In addition, the activity change, negative = inhibition in assay [5] is 2.03% [at 30.8 µM].

With `CCc1ccc(NC(=O)COC(=O)CCC2CCCC2)cc1`, the Potency entry in assay [1], in assay [2], in assay [3], in assay [4], in assay [5] and in assay [6] was “inactive” in each case.

As for `C=CCOc1ccc(C2N3CC4(CC)CN2CC(CC)(C3)C4=O)cc1` (stereo unspecified), the Potency entry in assay [1], in assay [2] and in assay [4] was “inactive” in each case. The activation in assay [3] was 6.19% [at 17.1 µM, percent relative to cAMP agonist control]; in assay [6], 36.6% [at 30.8 µM]. The activity change, negative = inhibition in assay [5] was -3.19% [at 30.8 µM].

As for `CSCCC(NS(=O)(=O)c1ccc2c(c1)OCCO2)C(=O)N(C)Cc1ccc(F)cc1` (stereo unspecified), the Potency result in assay [1], in assay [2] and in assay [4] was “inactive” in each case. Besides, the activation was 1.67% [at 17.1 µM, percent relative to cAMP agonist control] in assay [3] and 5.06% [at 30.8 µM] in assay [6]. In addition, in assay [5], the activity change, negative = inhibition was -2.77% [at 30.8 µM].

With `Cc1ccccc1N=C(c1ccccc1)C1C(=O)c2ccccc2C1=O`, the Potency entry in assay [1], in assay [2] and in assay [4] was “inactive” throughout. Besides, the activation in assay [3] is 8.41% [at 17.1 µM, percent relative to cAMP agonist control]; in assay [6], 13.3% [at 30.8 µM]. Moreover, the activity change, negative = inhibition in assay [5] is -5.51% [at 30.8 µM].

In the case of `COc1ccc(C2CC(c3ccccc3OC(C)=O)=NN2C(C)=O)cc1` (stereo unspecified), the Potency result in assay [1], in assay [2], in assay [3], in assay [4], in assay [5] and in assay [6] was “inactive” in each case.

On to `COC(=O)/N=C(/Cc1ccc(OC)cc1)c1ccc(OC)cc1`, for which the Potency result in assay [1], in assay [2] and in assay [3] was “inactive” in each case.

With `COC(=O)c1ccc2nc(-c3ccccc3)c(Cc3ccccc3C(F)(F)F)n2c1`, the Potency entry in assay [1], in assay [2], in assay [3], in assay [5] and in assay [6] was “inactive” each time. In addition, in assay [4], the Potency was 0.757 µM (active).

For the compound `Cn1cccc1/C=C1\CCC/C(=C\c2cccn2C)C1=O`, the Potency in assay [1] is 75.7 µM (active); in assay [4], 75.7 µM (active); in assay [6], 39.8 µM (active). Besides, the Potency entry in assay [2], in assay [3] and in assay [5] was “inactive” each time.

Turning to `Cc1ccc(S(=O)(=O)NN2C(=O)/C(=C/c3cccnc3)SC2=S)cc1`, the Potency in assay [1] is 42.6 µM (active). Moreover, the Potency result in assay [2], in assay [3], in assay [4], in assay [5] and in assay [6] was “inactive” in each case.

Consider `NS(=O)(=O)c1cccc(Nc2nc3ccccc3nc2NS(=O)(=O)c2ccc(Cl)cc2)c1`, for which, in assay [1], the Potency was 75.7 µM (active). Moreover, the Potency result in assay [2] and in assay [3] was “inactive” in each case.

For the compound `CCOC(=O)c1cc(-c2nnc(SCC(=O)Nc3ccc(F)cc3)o2)c(C)nc1C`, the Potency result in assay [1], in assay [2], in assay [3], in assay [4] and in assay [5] was “inactive” throughout.

Consider `Cc1ccc(OCC(=O)OC(C)CN(C)Cc2ccccc2)cc1` (stereo unspecified), for which the Potency result in assay [1], in assay [2] and in assay [4] was “inactive” each time. In addition, the activation is 4.43% [at 17.1 µM, percent relative to cAMP agonist control] in assay [3] and 10.6% [at 30.8 µM] in assay [6]. Further, the activity change, negative = inhibition in assay [5] was 8.78% [at 30.8 µM].

Consider `COc1ccc(-c2nc(C)ncc2-c2ccccc2)c(O)c1`, for which the Potency entry in assay [1], in assay [2] and in assay [4] was “inactive” throughout. For the same compound, the activation in assay [3] was -0.293% [at 17.1 µM, percent relative to cAMP agonist control]; in assay [6], -4.43% [at 30.8 µM]. Moreover, the activity change, negative = inhibition in assay [5] is -10.8% [at 30.8 µM].

As to `CSc1ccc(CCNC(=O)c2csc3c2CCCCC3)cc1`, the Potency entry in assay [1], in assay [2], in assay [3], in assay [5] and in assay [6] was “inactive” in each case. The outcome in assay [4] is “inactive [at 12.7 µM]”.

As for `COc1cccc(-c2nc(SCC(=O)Nc3nc(-c4ccccc4)c(C)s3)[nH]c(=O)c2C#N)c1`, the Potency in assay [1] is 75.7 µM (active). Moreover, the Potency entry in assay [2], in assay [3], in assay [4] and in assay [5] was “inactive” each time.

As for `CCC(C)(C)NC(=O)C(c1ccccn1)N(C(=O)c1csnn1)C1CCCCC1` (stereo unspecified), the Potency result in assay [1], in assay [2], in assay [3], in assay [4], in assay [5] and in assay [6] was “inactive” throughout.

As to `COc1cccc(/C=N/NC(=O)c2cc3cc([N+](=O)[O-])ccc3s2)c1O`, the Potency in assay [1] is 35.5 µM (active). The Potency entry in assay [2] and in assay [4] was “inactive” each time. Moreover, the activation in assay [3] was 10.9% [at 17.1 µM, percent relative to cAMP agonist control]; in assay [6] it was 26.8% [at 30.8 µM]. The activity change, negative = inhibition in assay [5] was -2.63% [at 30.8 µM].
